Among the data in paper PMC7862700, “An all-to-all approach to the identification of sequence-specific readers for epigenetic DNA modifications on cytosine” are binding signal values, retold here.

Common to all, as to test: DAPPL (digital affinity profiling via proximity ligation, sequencing); 10 mM Tris-HCl pH 7.5, 50 mM NaCl, 1 mM DTT, 4% glycerol, room temperature, 30 min; GST-TFs on glutathione beads, 16-mer random dsDNA library, 0.1% formaldehyde crosslink after washing; high values mean tight binding
Holding throughout (settings): protein: recombinant; tags: N-terminal GST; dsDNA, one strand shown

For one experiment, the target named is T1, ELK1 (Homo sapiens, UniProt P19419 1-428).
T1 sequence: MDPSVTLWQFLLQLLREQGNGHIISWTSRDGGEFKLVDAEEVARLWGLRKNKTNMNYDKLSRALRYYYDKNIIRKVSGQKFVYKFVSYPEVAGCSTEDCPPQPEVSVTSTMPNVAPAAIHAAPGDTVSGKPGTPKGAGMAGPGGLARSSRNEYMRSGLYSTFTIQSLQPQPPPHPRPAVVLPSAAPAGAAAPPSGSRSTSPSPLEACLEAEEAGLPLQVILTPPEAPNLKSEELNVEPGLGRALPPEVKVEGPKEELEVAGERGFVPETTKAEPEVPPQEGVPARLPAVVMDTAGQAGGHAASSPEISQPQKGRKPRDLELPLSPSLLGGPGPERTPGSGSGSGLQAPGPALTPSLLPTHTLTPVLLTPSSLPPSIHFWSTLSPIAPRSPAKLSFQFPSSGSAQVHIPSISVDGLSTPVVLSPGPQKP
The method in brief:
(§1)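 Each value of binding signal is a hexamer's read frequency for a factor divided by the same hexamer's frequency in the tag-only sample. Barcoded, bead-captured GST fusions of human transcription factors made in yeast were pooled with that sample and incubated with 200 nmole of a random double-stranded 16-mer DNA library in Tris/NaCl/DTT/glycerol buffer at room temperature for 30 min. Washing, 0.1% formaldehyde crosslinking, proximity ligation, PCR and Illumina NextSeq500 sequencing followed.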

The target in a further experiment is T2, GABPA (Homo sapiens, UniProt Q06546 1-454).
T2 sequence: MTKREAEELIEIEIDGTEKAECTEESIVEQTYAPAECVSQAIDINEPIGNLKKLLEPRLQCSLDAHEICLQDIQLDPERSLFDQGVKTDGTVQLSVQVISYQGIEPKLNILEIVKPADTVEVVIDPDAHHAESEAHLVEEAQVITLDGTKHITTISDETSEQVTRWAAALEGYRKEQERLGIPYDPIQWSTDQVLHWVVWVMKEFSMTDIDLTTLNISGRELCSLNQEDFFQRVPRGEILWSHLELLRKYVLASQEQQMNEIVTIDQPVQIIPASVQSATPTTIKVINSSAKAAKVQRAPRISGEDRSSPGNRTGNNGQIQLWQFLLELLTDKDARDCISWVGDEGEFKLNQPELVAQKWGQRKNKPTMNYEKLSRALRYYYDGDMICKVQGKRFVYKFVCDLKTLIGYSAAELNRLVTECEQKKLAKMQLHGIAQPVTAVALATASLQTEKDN
Put shortly:
as §1

In the next experiment the target is T3, ERG (Homo sapiens, UniProt P11308 1-479).
T3 sequence: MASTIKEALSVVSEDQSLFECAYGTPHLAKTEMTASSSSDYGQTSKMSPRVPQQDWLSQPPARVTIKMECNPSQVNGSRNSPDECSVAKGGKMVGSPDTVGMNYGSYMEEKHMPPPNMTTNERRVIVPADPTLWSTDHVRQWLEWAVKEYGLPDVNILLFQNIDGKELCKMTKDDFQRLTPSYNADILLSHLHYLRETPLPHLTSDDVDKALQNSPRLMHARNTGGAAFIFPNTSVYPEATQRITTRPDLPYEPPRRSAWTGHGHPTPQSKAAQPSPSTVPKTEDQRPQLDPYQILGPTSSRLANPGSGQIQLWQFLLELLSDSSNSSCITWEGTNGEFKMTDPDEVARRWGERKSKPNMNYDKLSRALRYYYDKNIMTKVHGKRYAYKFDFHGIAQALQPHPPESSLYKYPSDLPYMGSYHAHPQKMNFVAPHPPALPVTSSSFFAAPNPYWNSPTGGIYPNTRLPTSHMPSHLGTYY
Put shortly:
as §1

The target in the next experiment is SPI1 (Homo sapiens, UniProt P17947 1-270). Put shortly:
as §1

Another experiment deals with SPIB (Homo sapiens, UniProt Q01892 1-262). The method in brief: as §1
SPIB, sequence (Q01892 whole entry): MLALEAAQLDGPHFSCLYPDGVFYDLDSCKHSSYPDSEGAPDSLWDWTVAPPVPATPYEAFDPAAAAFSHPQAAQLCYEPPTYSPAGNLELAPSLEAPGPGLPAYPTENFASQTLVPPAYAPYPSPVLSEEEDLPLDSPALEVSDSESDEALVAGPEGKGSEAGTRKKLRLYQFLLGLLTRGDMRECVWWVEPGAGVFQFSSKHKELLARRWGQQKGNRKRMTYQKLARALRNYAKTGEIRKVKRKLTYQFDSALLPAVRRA
Another experiment concerns the target T4, SPIC (Homo sapiens, UniProt Q8N5J4 1-248).
T4 sequence: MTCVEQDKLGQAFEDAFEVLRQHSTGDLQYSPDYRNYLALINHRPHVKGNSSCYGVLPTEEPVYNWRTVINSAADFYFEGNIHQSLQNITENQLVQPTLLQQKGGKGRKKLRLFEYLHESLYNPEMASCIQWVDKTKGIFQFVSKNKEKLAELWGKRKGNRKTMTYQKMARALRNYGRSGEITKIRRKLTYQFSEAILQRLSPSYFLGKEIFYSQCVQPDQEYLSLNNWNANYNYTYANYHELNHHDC
Put shortly: as §1

For another experiment, the target named is ELF4 (Homo sapiens, UniProt Q99607 1-663). The method in brief: as §1
ELF4, sequence (Q99607 whole entry): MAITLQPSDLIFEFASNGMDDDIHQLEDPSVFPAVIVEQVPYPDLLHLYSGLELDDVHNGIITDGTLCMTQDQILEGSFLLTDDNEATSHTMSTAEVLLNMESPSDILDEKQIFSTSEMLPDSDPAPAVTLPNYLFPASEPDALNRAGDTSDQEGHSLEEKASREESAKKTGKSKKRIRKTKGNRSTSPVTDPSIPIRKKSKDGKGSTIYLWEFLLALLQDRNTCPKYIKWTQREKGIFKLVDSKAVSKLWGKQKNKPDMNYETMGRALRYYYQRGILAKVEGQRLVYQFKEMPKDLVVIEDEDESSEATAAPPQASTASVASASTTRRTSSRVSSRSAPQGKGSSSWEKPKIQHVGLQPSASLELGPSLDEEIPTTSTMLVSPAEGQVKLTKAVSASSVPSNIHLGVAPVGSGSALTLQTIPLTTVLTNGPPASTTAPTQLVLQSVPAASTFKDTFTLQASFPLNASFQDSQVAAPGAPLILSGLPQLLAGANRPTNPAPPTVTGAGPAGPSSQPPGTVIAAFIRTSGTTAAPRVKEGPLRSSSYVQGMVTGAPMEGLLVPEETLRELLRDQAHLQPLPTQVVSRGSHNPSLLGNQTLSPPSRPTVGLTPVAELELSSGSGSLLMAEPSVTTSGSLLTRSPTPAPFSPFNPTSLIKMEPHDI
A further experiment addresses ETV1 (Homo sapiens, UniProt P50549 1-477). Put shortly:
as §1

A further experiment deals with T5, ETV3L (Homo sapiens, UniProt Q6ZN32 1-361).
T5 sequence: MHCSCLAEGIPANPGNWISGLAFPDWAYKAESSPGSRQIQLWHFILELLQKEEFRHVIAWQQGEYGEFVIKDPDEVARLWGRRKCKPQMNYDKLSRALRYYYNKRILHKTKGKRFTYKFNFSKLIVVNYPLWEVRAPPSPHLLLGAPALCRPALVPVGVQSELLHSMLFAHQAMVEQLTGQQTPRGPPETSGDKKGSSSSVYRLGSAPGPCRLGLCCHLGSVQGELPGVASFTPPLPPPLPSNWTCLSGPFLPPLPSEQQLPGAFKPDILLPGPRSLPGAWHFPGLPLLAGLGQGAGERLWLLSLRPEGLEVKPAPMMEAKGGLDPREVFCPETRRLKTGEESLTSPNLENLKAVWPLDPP
The method in brief:
as §1

Another experiment concerns the target T6, ETS2 (Homo sapiens, UniProt P15036 1-469).
T6 sequence: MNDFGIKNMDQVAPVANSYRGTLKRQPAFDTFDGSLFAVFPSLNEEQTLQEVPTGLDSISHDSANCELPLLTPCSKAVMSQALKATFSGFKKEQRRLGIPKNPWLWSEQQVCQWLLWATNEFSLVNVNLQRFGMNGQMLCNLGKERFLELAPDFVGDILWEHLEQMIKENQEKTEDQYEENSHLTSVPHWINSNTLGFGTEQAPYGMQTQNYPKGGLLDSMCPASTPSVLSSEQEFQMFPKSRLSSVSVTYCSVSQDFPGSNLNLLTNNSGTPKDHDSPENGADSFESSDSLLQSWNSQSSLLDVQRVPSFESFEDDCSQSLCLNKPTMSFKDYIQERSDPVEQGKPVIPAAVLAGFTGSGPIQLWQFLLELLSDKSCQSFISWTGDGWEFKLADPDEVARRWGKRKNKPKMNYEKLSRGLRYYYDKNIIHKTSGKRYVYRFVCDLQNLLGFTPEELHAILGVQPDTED
Put shortly:
as §1

Another experiment has as its target T7, SPDEF (Homo sapiens, UniProt O95238 1-335).
T7 sequence: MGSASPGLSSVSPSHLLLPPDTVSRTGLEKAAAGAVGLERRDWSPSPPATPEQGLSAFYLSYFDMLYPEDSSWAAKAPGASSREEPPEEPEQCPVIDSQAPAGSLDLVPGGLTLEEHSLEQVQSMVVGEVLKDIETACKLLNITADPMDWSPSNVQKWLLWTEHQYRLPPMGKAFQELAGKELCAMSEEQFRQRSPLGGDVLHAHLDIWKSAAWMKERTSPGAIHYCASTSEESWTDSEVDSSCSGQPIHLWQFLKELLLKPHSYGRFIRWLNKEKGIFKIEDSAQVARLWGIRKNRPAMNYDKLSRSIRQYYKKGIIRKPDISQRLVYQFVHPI
Put shortly:
as §1

A further experiment has as its target T8, ETV7 (Homo sapiens, UniProt Q9Y603 1-341).
T8 sequence: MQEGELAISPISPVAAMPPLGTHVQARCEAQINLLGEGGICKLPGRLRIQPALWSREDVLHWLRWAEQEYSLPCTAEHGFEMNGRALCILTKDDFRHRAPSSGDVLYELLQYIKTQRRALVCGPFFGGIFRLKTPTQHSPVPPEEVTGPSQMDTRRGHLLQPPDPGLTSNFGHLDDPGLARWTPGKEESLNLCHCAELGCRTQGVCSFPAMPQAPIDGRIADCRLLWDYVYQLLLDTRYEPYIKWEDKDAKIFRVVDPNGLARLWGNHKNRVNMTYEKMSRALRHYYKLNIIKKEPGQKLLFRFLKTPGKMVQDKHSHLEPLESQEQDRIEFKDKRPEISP
Put shortly: as §1

For a further experiment, the target named is T9, ETV3 (Homo sapiens, UniProt P41162-2 1-143).
T9 sequence: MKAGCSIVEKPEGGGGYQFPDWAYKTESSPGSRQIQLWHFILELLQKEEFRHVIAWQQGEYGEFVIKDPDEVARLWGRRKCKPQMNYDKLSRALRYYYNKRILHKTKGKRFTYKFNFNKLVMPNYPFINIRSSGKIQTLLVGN
The method in brief: as §1

The target in the next experiment is T10, EHF (Homo sapiens, UniProt Q9NZC4 1-300).
T10 sequence: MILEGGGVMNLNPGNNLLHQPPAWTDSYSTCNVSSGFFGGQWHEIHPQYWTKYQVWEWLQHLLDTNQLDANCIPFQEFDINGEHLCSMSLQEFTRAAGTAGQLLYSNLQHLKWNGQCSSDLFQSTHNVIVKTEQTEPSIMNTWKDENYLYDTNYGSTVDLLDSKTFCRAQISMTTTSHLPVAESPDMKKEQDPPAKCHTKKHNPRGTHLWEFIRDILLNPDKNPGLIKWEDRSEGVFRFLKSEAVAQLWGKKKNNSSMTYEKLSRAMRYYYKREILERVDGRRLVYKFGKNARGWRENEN
The method in brief: as §1

For a further experiment, the target named is T11, ELK4 (Homo sapiens, UniProt P28324-2 1-405).
T11 sequence: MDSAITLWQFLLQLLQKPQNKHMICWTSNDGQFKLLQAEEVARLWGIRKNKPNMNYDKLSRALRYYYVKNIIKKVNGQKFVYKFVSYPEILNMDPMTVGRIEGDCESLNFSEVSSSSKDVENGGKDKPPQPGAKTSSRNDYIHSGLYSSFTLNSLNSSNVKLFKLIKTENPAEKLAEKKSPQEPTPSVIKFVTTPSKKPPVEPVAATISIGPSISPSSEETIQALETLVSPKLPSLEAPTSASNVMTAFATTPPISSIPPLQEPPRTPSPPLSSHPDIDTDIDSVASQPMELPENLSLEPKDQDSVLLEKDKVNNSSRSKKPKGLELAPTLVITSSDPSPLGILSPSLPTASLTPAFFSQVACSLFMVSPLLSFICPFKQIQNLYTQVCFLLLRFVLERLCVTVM
The method in brief: as §1

ETV1, sequence (P50549 whole entry): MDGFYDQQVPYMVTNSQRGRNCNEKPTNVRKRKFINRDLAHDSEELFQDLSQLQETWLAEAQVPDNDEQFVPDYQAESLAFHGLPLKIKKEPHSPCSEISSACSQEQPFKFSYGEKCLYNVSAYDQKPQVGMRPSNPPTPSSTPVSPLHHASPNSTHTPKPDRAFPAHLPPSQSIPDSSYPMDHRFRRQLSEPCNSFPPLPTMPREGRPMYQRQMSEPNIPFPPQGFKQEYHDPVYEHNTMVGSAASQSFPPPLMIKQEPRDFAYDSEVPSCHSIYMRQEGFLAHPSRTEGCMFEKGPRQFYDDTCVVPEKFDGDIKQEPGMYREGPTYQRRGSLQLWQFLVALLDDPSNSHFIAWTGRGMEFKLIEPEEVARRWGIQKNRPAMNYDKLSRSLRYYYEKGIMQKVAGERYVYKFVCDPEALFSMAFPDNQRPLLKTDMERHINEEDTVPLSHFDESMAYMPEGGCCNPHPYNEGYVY

On to GGATCT, for which the binding signal is 1.07 fold enrichment (6-mer frequency, TF over GST control) in the experiment with ELK1; 1.02 fold enrichment (6-mer frequency, TF over GST control) in the experiment with GABPA; 1.01 fold enrichment (6-mer frequency, TF over GST control) in the experiment with ERG; 1.02 fold enrichment (6-mer frequency, TF over GST control) in the experiment with SPI1; 1.02 fold enrichment (6-mer frequency, TF over GST control) with SPIB; 1.01 fold enrichment (6-mer frequency, TF over GST control) with SPIC. Besides, the binding signal is 1.02 fold enrichment (6-mer frequency, TF over GST control) with ELF4; 1.03 fold enrichment (6-mer frequency, TF over GST control) with ETV1; 1.06 fold enrichment (6-mer frequency, TF over GST control) in the experiment with ETV3L; 1 fold enrichment (6-mer frequency, TF over GST control) in the experiment with ETS2; 1.54 fold enrichment (6-mer frequency, TF over GST control) with SPDEF; 1.07 fold enrichment (6-mer frequency, TF over GST control) with ETV7. Further, the binding signal with ETV3 was 1.08 fold enrichment (6-mer frequency, TF over GST control).

For the sequence GCTAAG, the binding signal with ELK1 was 1.08 fold enrichment (6-mer frequency, TF over GST control); with ERG it was 1.01 fold enrichment (6-mer frequency, TF over GST control); with EHF it was 1.05 fold enrichment (6-mer frequency, TF over GST control); with SPIC, 1.08 fold enrichment (6-mer frequency, TF over GST control); with ELF4, 1.06 fold enrichment (6-mer frequency, TF over GST control); with ELK4, 1.18 fold enrichment (6-mer frequency, TF over GST control). Moreover, the binding signal with ETV1 is 1 fold enrichment (6-mer frequency, TF over GST control); in the experiment with ETS2 it was 1.04 fold enrichment (6-mer frequency, TF over GST control); with SPDEF, 1.11 fold enrichment (6-mer frequency, TF over GST control); with ETV3, 1.04 fold enrichment (6-mer frequency, TF over GST control).
